# Assay results as given in PubChem BioAssay (NCI).
# The panel holds about 83,000 compounds, 20% with a hit somewhere; the sample as a whole holds those more often.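 Activity criterion: percent growth below 10, measured after cells in 96-well plates were exposed to a single compound concentration for 48 hours.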 Values without a mark were called inactive. Active and inactive are the calls of the source.
# How the values were obtained:
# Experiment in all cases: NCI-60 one-dose screen, 48 h (100 = growth as untreated, 0 = no growth, -100 = all killed)
# Settings in all cases: 10 µM unless noted
# HCT-15 colon = system: HCT-15 colon
# HT29 colon = system: HT29 colon
# SNB-75 CNS = system: SNB-75 CNS
# SNB-19 CNS = system: SNB-19 CNS
# PC-3 prostate = system: PC-3 prostate
# SK-MEL-5 melanoma = system: SK-MEL-5 melanoma
# UACC-62 melanoma = system: UACC-62 melanoma
# LOX IMVI melanoma = system: LOX IMVI melanoma
# SK-MEL-28 melanoma = system: SK-MEL-28 melanoma
# SK-MEL-2 melanoma = system: SK-MEL-2 melanoma
# SN12C renal = system: SN12C renal
# UO-31 renal = system: UO-31 renal
# TK-10 renal = system: TK-10 renal
# ACHN renal = system: ACHN renal
# CAKI-1 renal = system: CAKI-1 renal
# A498 renal = system: A498 renal
# CCRF-CEM leukemia = system: CCRF-CEM leukemia
# MOLT-4 leukemia = system: MOLT-4 leukemia
# EKVX NSCLC = system: EKVX NSCLC
# U251 CNS = system: U251 CNS
SMILES,growth (HCT-15 colon),growth (HT29 colon) [%],growth (SNB-75 CNS),growth (SNB-19 CNS),growth (PC-3 prostate),growth (SK-MEL-5 melanoma),growth (UACC-62 melanoma),growth (LOX IMVI melanoma),growth (SK-MEL-28 melanoma) [%],growth (SK-MEL-2 melanoma),growth (SN12C renal) [%],growth (UO-31 renal),growth (TK-10 renal),growth (ACHN renal),growth (CAKI-1 renal),growth (A498 renal),growth (CCRF-CEM leukemia),growth (MOLT-4 leukemia),growth (EKVX NSCLC),growth (U251 CNS)
O=C(CN1CCN(c2cc(=O)n(-c3ccccc3)c3ccccc23)CC1)Nc1ccc(F)cc1,69.2%,81,77.2%,77.3%,64.6%,16.9%,55.3%,67.4%,86.2,87.9%,77.7,40.6%,73.1%,65.4%,63.7%,53.6%,70%,44.4%,,
Cc1ccc(-n2cc(/C=N/NC(=O)c3nc(N)n[nH]3)c(-c3ccc(S(C)(=O)=O)cc3)n2)cc1,86.4%,105,92.2%,97.4%,96.8%,103%,88.5%,90.2%,101,103%,96.6,92.6%,119%,101%,92.6%,97.6%,84%,97.9%,92.9%,
Nc1ncc(-c2ccc3ncnc(N4CCc5cc(F)c(F)cc54)c3c2)cn1,23.1%,,27.3%,43.1%,17.7%,16.2%,9.67% (active),11.1%,,33.2%,25.1,8.51% (active),-2.82% (active),19.5%,15.3%,-42.9% (active),24.2%,8.56% (active),,41.2%
C=CC(=O)N1CC=C(c2cc3c(N[C@H](C)c4ccccc4)ncnc3[nH]2)CC1,82.6%,,-0.73% (active),91.9%,,95.5%,85.5%,56.2%,104,106%,22.4,19%,-3.79% (active),15.1%,11.3%,-17.4% (active),,97.8%,30.5%,94.6%
O=C(CN1CCN(c2cc(=O)[nH]c3ccc(F)cc23)CC1)Nc1ccc(Cl)cc1,79.3%,,13%,21.3%,78.6%,80.9%,47.9%,75.2%,,66.2%,60.8,75.2%,62.2%,57%,72.6%,54.9%,98.2%,92.4%,,42.6%
O=S(=O)(NCCCNc1nccc(-c2[nH]c(-c3ccccc3)nc2-c2ccc(Cl)c(O)c2)n1)c1cccc(F)c1,38.6%,,104%,82.9%,46.8%,23.5%,19.3%,39.8%,25.3,18.5%,68.2,56.6%,98.2%,57.2%,56.1%,101%,32.9%,40.3%,,64.4%
COc1ccc2[nH]cc(-c3csc4nc(-c5ccccc5)cn34)c2c1,11.3%,,-4.19% (active),23.6%,19.4%,47.2%,32.4%,-2.73% (active),73.8,-5.6% (active),40.2,33.2%,75.6%,38.6%,26.3%,-19.7% (active),16.2%,19.7%,35.8%,13.6%
O=C1[C@H]2Cc3c([nH]c4ccccc34)[C@@H](c3c(Cl)cccc3Cl)N2C(=O)CN1C1CCN(CC2CCCCC2)CC1,29.5%,,100%,94.6%,63.5%,83.7%,94.3%,-59.9% (active),99.3,,87.8,62.6%,142%,84.1%,81.9%,87.2%,47.2%,54.6%,88.2%,
CC(C)(C)c1ccc(C(=O)Nc2nc3ccc(O)cc3s2)cc1,-5.95% (active),,96.2%,63.5%,50.1%,37.5%,45.1%,10.4%,,71.4%,53.5,25.5%,74.9%,39%,15.1%,48.7%,41.9%,33%,47.5%,59.1%
COc1cc(OC)c(S(N)(=O)=O)cc1C(=O)/C=C/c1ccc(Cl)cc1,-41.6% (active),,27.1%,15.8%,28.2%,5.34% (active),18.6%,-50.4% (active),30.5,,16,7.22% (active),-5.25% (active),11.6%,21.5%,,1.6% (active),3.62% (active),29.8%,3.73% (active)
O=S(=O)(NCCNc1nccc(-n2cnc3ccccc32)n1)c1ccc(Cl)cc1,96.6%,,79.4%,97.7%,103%,99.4%,86.4%,93.5%,101,109%,96.6,81.6%,101%,96.4%,87.4%,84.8%,103%,103%,92.2%,102%
COc1cccc2cc(-c3cc4ccccc4[nH]3)/c(=N\NC(=O)c3ccc(Cl)cc3)oc12,20.3%,,,47.4%,35.3%,48.4%,16.1%,,42.6,68.3%,43,28%,46.7%,17.3%,30.7%,,16.6%,15.5%,33.8%,34.6%
Cc1cc(-c2ccc(Cl)cc2)n(Cc2nnc(SCC(=O)Nc3ccc(S(N)(=O)=O)cc3)n2C2CCCCC2)n1,98.4%,,118%,97.6%,101%,100%,99.2%,101%,,106%,105,82.3%,106%,104%,99.4%,111%,114%,141%,103%,101%
O=C(NNc1nc2cc(F)c(F)cc2n2cccc12)c1cnccn1,13.9%,,54.7%,31.5%,29.4%,29.3%,22.2%,11.4%,36,46.2%,39,23.3%,49.3%,17.6%,,43.6%,14.4%,7.98% (active),17%,26.4%
Nc1cc(-c2c[nH]c3ccc(Br)cc23)nc2cc(-c3c[nH]c4ccc(Br)cc34)nn12,2.64% (active),,41.9%,41.2%,,36.7%,11.6%,-52.8% (active),49.9,-43.7% (active),26.8,41.3%,35.7%,7.87% (active),21.1%,7.08% (active),7.39% (active),-3.94% (active),31.7%,
O=C1CCCc2nc(Nc3ccc(S(=O)(=O)Nc4ccc([N+](=O)[O-])cc4)cc3)ncc21,103%,,92.6%,96.2%,105%,104%,90.3%,97.1%,106,111%,96.2,87.1%,105%,104%,89.9%,,99.8%,101%,100%,103%
CN1CCN(Cc2ccc(NC(=O)c3cncc(C#Cc4cnc5ccc(N6CCN(C)CC6)nn45)c3)cc2C(F)(F)F)CC1,-57% (active),,-68.9% (active),-29.3% (active),-18.6% (active),90.5%,92.2%,-93.1% (active),82,56.4%,15.7,20.1%,59%,-98.1% (active),-95.3% (active),43.7%,-2.14% (active),-26.2% (active),-84.9% (active),-96.7% (active)
